The text below walks through data of article PMC7862700, “An all-to-all approach to the identification of sequence-specific readers for epigenetic DNA modifications on cytosine”.

Common to all, as to test: DAPPL (digital affinity profiling via proximity ligation, sequencing); 10 mM Tris-HCl pH 7.5, 50 mM NaCl, 1 mM DTT, 4% glycerol, room temperature, 30 min; GST-TFs on glutathione beads, 16-mer random dsDNA library, 0.1% formaldehyde crosslink after washing; high values mean tight binding
For assay [1], the target named is T1, FEV (Homo sapiens, UniProt Q99581 1-238).
T1 sequence: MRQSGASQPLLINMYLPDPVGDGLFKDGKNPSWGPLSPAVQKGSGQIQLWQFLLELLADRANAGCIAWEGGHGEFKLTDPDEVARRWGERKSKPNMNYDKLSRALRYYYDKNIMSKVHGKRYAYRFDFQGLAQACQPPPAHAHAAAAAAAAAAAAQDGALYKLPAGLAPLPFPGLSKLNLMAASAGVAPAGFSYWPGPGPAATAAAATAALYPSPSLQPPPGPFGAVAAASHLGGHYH
The conditions noted are these: protein: recombinant; tags: N-terminal GST; dsDNA, one strand shown. An outline of the steps: (§1)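 Human transcription factors were made in yeast as GST fusions, captured on glutathione beads and barcoded with DNA. With a tag-only sample included, the pool was incubated with 200 nmole of a random double-stranded 16-mer DNA library in Tris/NaCl/DTT/glycerol buffer at room temperature for 30 min, then crosslinked with 0.1% formaldehyde after washing, ligated by proximity, amplified and sequenced. For binding signal, each hexamer's read frequency for a factor is divided by its frequency for the tag-only sample.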

Assay [2] deals with ETV5 (Homo sapiens, UniProt P41161 1-510). The following applies: protein: recombinant; tags: N-terminal GST; dsDNA, one strand shown. An outline of the steps:
as §1

Assay [3] addresses HSF1 (Homo sapiens, UniProt Q00613 1-529). The conditions noted are these: protein: recombinant; tags: N-terminal GST; chain copies: 3; dsDNA, one strand shown. In short, it runs like this:
as §1

Assay [4] has as its target T2, SPIC (Homo sapiens, UniProt Q8N5J4 1-248).
T2 sequence: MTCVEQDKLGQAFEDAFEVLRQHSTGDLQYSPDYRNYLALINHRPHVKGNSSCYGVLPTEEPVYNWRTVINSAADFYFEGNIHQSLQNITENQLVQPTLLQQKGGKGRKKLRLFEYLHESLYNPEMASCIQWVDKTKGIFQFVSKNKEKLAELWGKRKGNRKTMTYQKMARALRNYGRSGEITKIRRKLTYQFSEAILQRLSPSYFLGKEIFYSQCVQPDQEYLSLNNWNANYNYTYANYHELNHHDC
The following applies: protein: recombinant; tags: N-terminal GST; dsDNA, one strand shown. An outline of the steps: as §1

The target in assay [5] is ELF4 (Homo sapiens, UniProt Q99607 1-663). The conditions noted are these: protein: recombinant; tags: N-terminal GST; dsDNA, one strand shown. In short, it runs like this: as §1
ELF4, sequence (Q99607 whole entry): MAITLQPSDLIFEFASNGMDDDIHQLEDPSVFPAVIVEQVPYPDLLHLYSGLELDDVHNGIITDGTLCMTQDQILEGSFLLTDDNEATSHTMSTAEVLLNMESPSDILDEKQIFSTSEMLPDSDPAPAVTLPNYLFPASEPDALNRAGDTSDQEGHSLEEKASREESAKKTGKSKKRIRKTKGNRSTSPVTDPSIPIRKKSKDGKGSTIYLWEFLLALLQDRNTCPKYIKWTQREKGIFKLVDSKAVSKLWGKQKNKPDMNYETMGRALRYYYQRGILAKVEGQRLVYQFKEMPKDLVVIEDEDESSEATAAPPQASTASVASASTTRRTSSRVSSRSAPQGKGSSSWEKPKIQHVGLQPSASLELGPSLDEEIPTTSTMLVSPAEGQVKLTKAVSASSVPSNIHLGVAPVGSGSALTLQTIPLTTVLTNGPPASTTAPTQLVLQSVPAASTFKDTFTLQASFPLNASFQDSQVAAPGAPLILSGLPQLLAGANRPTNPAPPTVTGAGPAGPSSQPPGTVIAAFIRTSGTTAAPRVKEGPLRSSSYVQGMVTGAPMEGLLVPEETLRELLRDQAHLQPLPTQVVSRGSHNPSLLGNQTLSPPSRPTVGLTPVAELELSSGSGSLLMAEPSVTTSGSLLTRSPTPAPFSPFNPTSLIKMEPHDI
In assay [6] the target is T3, ELK4 (Homo sapiens, UniProt P28324-2 1-405).
T3 sequence: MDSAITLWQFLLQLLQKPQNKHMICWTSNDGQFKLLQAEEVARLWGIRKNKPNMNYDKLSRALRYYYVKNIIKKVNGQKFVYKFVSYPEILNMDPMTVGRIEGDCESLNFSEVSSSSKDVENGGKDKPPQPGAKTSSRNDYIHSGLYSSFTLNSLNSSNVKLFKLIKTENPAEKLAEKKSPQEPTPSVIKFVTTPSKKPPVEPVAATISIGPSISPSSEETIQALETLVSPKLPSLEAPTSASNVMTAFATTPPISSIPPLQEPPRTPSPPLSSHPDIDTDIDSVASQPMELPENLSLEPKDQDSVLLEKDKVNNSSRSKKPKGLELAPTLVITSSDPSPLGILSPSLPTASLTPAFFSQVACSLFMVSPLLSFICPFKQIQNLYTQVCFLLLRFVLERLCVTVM
The conditions noted are these: protein: recombinant; tags: N-terminal GST; dsDNA, one strand shown. In short, it runs like this:
as §1

In assay [7] the target is T4, ETV2 (Homo sapiens, UniProt O00321 1-342).
T4 sequence: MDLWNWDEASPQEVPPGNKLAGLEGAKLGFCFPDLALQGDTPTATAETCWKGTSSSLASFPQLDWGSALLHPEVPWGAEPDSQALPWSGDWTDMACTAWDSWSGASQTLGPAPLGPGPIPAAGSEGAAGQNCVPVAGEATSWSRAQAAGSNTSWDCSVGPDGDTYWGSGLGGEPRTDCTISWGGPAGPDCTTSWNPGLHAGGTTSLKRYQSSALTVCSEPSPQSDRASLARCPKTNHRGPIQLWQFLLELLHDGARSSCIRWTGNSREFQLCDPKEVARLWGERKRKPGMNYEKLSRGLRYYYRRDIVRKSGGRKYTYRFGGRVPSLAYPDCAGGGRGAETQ
The following applies: protein: recombinant; tags: N-terminal GST; dsDNA, one strand shown. An outline of the steps:
as §1

The target of assay [8] is T5, ELF3 (Homo sapiens, UniProt P78545 1-371).
T5 sequence: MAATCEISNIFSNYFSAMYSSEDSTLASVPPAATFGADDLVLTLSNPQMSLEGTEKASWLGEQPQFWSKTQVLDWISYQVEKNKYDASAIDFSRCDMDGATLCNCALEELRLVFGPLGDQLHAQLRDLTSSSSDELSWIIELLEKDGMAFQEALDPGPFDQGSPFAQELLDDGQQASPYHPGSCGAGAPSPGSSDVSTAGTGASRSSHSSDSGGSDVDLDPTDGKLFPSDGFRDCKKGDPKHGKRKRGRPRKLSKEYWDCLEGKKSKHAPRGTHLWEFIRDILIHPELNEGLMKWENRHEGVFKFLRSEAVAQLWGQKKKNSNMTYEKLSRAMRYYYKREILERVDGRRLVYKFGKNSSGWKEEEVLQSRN
The following applies: protein: recombinant; tags: N-terminal GST; dsDNA, one strand shown. In short, it runs like this: as §1

The target of assay [9] is CRX (Homo sapiens, UniProt O43186 1-299). The following applies: protein: recombinant; tags: N-terminal GST; dsDNA, one strand shown. In short, it runs like this:
as §1

The target of assay [10] is ETV1 (Homo sapiens, UniProt P50549 1-477). The following applies: protein: recombinant; tags: N-terminal GST; dsDNA, one strand shown. In short, it runs like this:
as §1

ETV5, sequence (P41161 whole entry): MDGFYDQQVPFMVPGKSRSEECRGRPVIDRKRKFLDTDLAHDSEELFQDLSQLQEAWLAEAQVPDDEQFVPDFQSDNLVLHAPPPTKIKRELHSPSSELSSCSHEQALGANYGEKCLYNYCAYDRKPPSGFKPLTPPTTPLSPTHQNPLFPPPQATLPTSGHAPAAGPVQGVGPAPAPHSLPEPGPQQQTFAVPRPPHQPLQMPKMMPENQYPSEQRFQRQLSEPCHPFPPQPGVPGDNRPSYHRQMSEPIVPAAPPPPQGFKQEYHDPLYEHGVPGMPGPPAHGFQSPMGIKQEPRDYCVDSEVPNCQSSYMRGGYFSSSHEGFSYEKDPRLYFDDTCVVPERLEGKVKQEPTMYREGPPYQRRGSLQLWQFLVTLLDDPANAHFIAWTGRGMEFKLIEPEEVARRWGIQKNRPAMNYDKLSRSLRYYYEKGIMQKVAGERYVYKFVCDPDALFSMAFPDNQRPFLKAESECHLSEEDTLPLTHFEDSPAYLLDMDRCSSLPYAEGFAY
ETV1, sequence (P50549 whole entry): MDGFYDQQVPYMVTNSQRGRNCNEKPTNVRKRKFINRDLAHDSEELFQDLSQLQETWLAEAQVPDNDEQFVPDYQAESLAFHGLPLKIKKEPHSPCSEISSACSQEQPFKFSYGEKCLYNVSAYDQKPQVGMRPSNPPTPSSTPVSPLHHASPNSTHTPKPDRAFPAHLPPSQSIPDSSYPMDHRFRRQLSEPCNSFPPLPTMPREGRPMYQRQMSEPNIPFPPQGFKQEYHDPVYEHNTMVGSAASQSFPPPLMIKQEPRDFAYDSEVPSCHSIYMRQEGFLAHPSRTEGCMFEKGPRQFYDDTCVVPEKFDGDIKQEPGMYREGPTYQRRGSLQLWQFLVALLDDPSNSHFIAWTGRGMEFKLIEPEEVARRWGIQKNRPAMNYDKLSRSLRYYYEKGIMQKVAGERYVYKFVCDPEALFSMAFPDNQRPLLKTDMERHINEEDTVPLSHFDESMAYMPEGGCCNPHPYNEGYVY
CRX, sequence (O43186 whole entry): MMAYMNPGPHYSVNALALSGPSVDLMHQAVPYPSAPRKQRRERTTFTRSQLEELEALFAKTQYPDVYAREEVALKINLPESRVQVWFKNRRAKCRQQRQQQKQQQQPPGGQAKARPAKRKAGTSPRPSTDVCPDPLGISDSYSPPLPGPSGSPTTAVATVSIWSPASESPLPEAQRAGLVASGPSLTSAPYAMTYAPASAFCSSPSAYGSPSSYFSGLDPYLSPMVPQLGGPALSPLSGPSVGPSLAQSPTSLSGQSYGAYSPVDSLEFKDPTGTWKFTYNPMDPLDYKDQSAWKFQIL
HSF1, sequence (Q00613 whole entry): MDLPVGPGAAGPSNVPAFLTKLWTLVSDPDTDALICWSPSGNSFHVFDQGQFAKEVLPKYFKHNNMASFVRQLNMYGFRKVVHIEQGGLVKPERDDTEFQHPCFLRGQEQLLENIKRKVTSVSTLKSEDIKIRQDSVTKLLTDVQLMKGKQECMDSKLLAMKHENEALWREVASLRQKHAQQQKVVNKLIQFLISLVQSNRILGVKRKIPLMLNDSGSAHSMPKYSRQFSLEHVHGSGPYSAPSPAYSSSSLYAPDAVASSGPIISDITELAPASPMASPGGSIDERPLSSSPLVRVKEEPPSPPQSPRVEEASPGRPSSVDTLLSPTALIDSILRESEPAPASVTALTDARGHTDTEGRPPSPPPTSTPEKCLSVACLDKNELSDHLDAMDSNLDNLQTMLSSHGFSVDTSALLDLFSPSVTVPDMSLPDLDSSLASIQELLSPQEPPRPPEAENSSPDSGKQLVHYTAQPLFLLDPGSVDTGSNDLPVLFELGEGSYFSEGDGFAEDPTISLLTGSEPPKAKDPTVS

In the case of TTCTAA, the binding signal in assay [1] is 1.18 fold enrichment (6-mer frequency, TF over GST control); in assay [2], 1.22 fold enrichment (6-mer frequency, TF over GST control); in assay [3], 1.83 fold enrichment (6-mer frequency, TF over GST control); in assay [4], 1.13 fold enrichment (6-mer frequency, TF over GST control); in [5], 1.23 fold enrichment (6-mer frequency, TF over GST control); in assay [6] it was 1.22 fold enrichment (6-mer frequency, TF over GST control). Moreover, the binding signal in [7] is 1.26 fold enrichment (6-mer frequency, TF over GST control); in assay [8], 1.04 fold enrichment (6-mer frequency, TF over GST control); in assay [9], 1.84 fold enrichment (6-mer frequency, TF over GST control); in [10], 1.21 fold enrichment (6-mer frequency, TF over GST control).
As to TACTCG, the binding signal is 1.23 fold enrichment (6-mer frequency, TF over GST control) in [1]; 1.28 fold enrichment (6-mer frequency, TF over GST control) in assay [2]; 1.72 fold enrichment (6-mer frequency, TF over GST control) in assay [3]; 1.25 fold enrichment (6-mer frequency, TF over GST control) in assay [4]; 1.22 fold enrichment (6-mer frequency, TF over GST control) in assay [5]; 1.3 fold enrichment (6-mer frequency, TF over GST control) in assay [6]. Moreover, the binding signal was 1.19 fold enrichment (6-mer frequency, TF over GST control) in [7]; 1.29 fold enrichment (6-mer frequency, TF over GST control) in assay [8]; 1.38 fold enrichment (6-mer frequency, TF over GST control) in assay [9]; 1.26 fold enrichment (6-mer frequency, TF over GST control) in [10].
Take CGCCTA: the binding signal in [1] is 1.11 fold enrichment (6-mer frequency, TF over GST control); in assay [2] it was 1.18 fold enrichment (6-mer frequency, TF over GST control); in assay [3], 1.15 fold enrichment (6-mer frequency, TF over GST control); in [4], 1.36 fold enrichment (6-mer frequency, TF over GST control); in assay [5], 1.12 fold enrichment (6-mer frequency, TF over GST control); in assay [6], 1.28 fold enrichment (6-mer frequency, TF over GST control). Also, the binding signal in assay [7] was 1.13 fold enrichment (6-mer frequency, TF over GST control); in assay [8] it was 1.06 fold enrichment (6-mer frequency, TF over GST control); in assay [9], 1.18 fold enrichment (6-mer frequency, TF over GST control); in assay [10] it was 1.12 fold enrichment (6-mer frequency, TF over GST control).
As to CCGAGC, the binding signal is 1.18 fold enrichment (6-mer frequency, TF over GST control) in assay [1]; 1.14 fold enrichment (6-mer frequency, TF over GST control) in assay [2]; 1.13 fold enrichment (6-mer frequency, TF over GST control) in assay [3]; 1.26 fold enrichment (6-mer frequency, TF over GST control) in assay [4]; 1.09 fold enrichment (6-mer frequency, TF over GST control) in assay [5]; 1.09 fold enrichment (6-mer frequency, TF over GST control) in [6]. Moreover, the binding signal was 1.35 fold enrichment (6-mer frequency, TF over GST control) in [7]; 1.23 fold enrichment (6-mer frequency, TF over GST control) in assay [8]; 1.01 fold enrichment (6-mer frequency, TF over GST control) in assay [9]; 1.02 fold enrichment (6-mer frequency, TF over GST control) in assay [10].
With CTTACT, the binding signal in [1] is 1.17 fold enrichment (6-mer frequency, TF over GST control); in assay [2] it was 1.28 fold enrichment (6-mer frequency, TF over GST control); in [3] it was 1.34 fold enrichment (6-mer frequency, TF over GST control); in [4] it was 1.1 fold enrichment (6-mer frequency, TF over GST control); in assay [5] it was 1.36 fold enrichment (6-mer frequency, TF over GST control); in assay [6], 1.12 fold enrichment (6-mer frequency, TF over GST control). Further, the binding signal in [7] was 1.39 fold enrichment (6-mer frequency, TF over GST control); in assay [8], 1.24 fold enrichment (6-mer frequency, TF over GST control); in assay [9], 1.58 fold enrichment (6-mer frequency, TF over GST control); in [10] it was 1.23 fold enrichment (6-mer frequency, TF over GST control).
Take CCTGGT: the binding signal in assay [1] was 1.25 fold enrichment (6-mer frequency, TF over GST control); in [2], 1.42 fold enrichment (6-mer frequency, TF over GST control); in assay [3] it was 1.08 fold enrichment (6-mer frequency, TF over GST control); in assay [4], 1.34 fold enrichment (6-mer frequency, TF over GST control); in assay [5], 1.35 fold enrichment (6-mer frequency, TF over GST control); in [6] it was 1.2 fold enrichment (6-mer frequency, TF over GST control). Besides, the binding signal in [7] was 1.56 fold enrichment (6-mer frequency, TF over GST control); in assay [8] it was 1.13 fold enrichment (6-mer frequency, TF over GST control); in assay [9], 1.1 fold enrichment (6-mer frequency, TF over GST control); in assay [10] it was 1.54 fold enrichment (6-mer frequency, TF over GST control).
With TATCTA, the binding signal in [1] is 1.19 fold enrichment (6-mer frequency, TF over GST control); in assay [2], 1.14 fold enrichment (6-mer frequency, TF over GST control); in assay [3], 1.66 fold enrichment (6-mer frequency, TF over GST control); in assay [4], 1.19 fold enrichment (6-mer frequency, TF over GST control); in assay [5], 1.22 fold enrichment (6-mer frequency, TF over GST control); in [6], 1.2 fold enrichment (6-mer frequency, TF over GST control). Further, the binding signal is 1.25 fold enrichment (6-mer frequency, TF over GST control) in assay [7]; 1.34 fold enrichment (6-mer frequency, TF over GST control) in [8]; 1.73 fold enrichment (6-mer frequency, TF over GST control) in [9]; 1.14 fold enrichment (6-mer frequency, TF over GST control) in [10].
